Data on 94 compounds can be found in PubChem BioAssay AID1476 (National Center for Advancing Translational Sciences (NCATS), 2009).

Hit rate of the full screen: of about 200,000 compounds, about 4,500 (2.2%) were called active. Inconclusive results (about 12%) are left out. The sample holds actives, similar compounds and a random draw of the others, so the mix is not that of the screen. Unmarked numbers belong to inactive results. Calls follow the shape of the dose curve; as a rule, active = well fitted inhibition curve with a large enough effect; inconclusive = small, poorly fitted or top-dose-only effect, or effect the other way; inactive = flat fitted curve, though single readings scatter.
Potency is read from the fitted curve at half-maximal effect.

This assay deals with Cruzipain (Trypanosoma cruzi) (UniProt P25779). In words: qHTS Assay for Promiscuous and Specific Inhibitors of Cruzain (without detergent). Also: nearly all actives have a fitted effect of over 40% in size.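 As to max response, negative = inhibition: plate controls were enzyme without inhibitor for no effect and buffer without enzyme for full effect.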 The settings on record: purified cruzain, Z-FR-AMC fluorescence, no detergent. The essentials: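 Purified cruzain at 1.5 nM, pre-incubated 15 min with compound at room temperature in 100 mM sodium acetate pH 5.5, 5 mM DTT, 0.00005% Triton X-100. Reaction started with 2 uM Z-FR-AMC; AMC fluorescence increase over 60 s gives rate.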
Sequence of Cruzipain (Trypanosoma cruzi) (P25779 123-467 limits assumed): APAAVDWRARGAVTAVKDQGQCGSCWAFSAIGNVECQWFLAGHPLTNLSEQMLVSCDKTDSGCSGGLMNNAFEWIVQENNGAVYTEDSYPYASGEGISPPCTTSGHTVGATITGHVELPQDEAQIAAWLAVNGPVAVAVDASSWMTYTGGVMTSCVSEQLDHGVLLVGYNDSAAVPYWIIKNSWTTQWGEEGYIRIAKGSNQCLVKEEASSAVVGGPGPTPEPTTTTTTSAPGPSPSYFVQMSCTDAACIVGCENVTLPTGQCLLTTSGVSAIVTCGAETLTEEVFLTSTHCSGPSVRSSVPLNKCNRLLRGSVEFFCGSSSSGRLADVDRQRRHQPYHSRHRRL
(In qHTS, concentration-response curves come from the screen itself.)
Take `Cc1ccc(CN2COc3cc(C)c4c(oc(=O)c5ccccc54)c3C2)cc1`: the max response, negative = inhibition is -21.8%.
On the same count and under the same terms, to `CC(C)CC(=O)Nc1cc(C(F)(F)F)ccc1N1CCOCC1` belongs -0.397%; to `CCc1cc(C(N)=O)c(NC(=O)c2ccc(OC)cc2)s1`, -3.04%; to `CCc1ccc(NC(=O)CCCc2nnc3n(CCCOC)c(=O)c4sccc4n23)cc1`, 1.39%.
On the same count and under the same terms, to `Cc1cc(C)n(-c2c(F)c(F)c(COC(=O)c3ccccc3)c(F)c2F)n1` belongs 2.62%.
On the same count and under the same terms, to `COCCn1c(SCC(=O)Nc2ccc3c(c2)CCC3)nc2ccccc2c1=O` belongs 7.57%.
Consider `Cc1ccc(-n2c(C)cc(/C=N/Nc3ccc([N+](=O)[O-])cn3)c2C)c(C)c1`, for which the Potency is 3.98 µM (active).
For `CC(=O)c1ccc2c(ccc3ccccc32)c1`, the max response, negative = inhibition was 6.49%.
The same measure, in the same setting: to `O=C(CCc1nc(CN2CCN(S(=O)(=O)c3ccc(Br)cc3)CC2)no1)N1CCCCC1` belongs 27%; to `COc1c(C)cccc1C(=O)Nc1cc(Cl)ccc1N1CCOCC1`, -1.36%.
The same measure, in the same setting: to `CCOC(=O)c1ccc(COC(=O)c2cc(=O)[nH]c3ccccc23)o1` belongs -5.71%; to `COc1ccc(Br)cc1C1CC(=O)Nc2c1c(C)nn2-c1nc(C)cc(C)n1` (centres undefined), 3.34%.
As for `Cc1cc(C)c2nc(NC(=O)c3ccc4c(c3)OCO4)sc2c1`, the Potency was 10 µM (active).
With `CCOCCCNC(=O)c1ccc2nc(CCc3ccccc3)oc2c1`, the max response, negative = inhibition is -6.83%.
Still for that read-out and setting: to `O=C(Cn1cc(SCc2ccccc2)c2ccccc21)N1CCCCC1` belongs -0.659%; to `COc1ccc(-c2[nH]c3c(c2-c2c(-n4cccc4)n(C)c(=O)n(C)c2=O)c(=O)n(C)c(=O)n3C)cc1`, -3.26%; to `CCN(CCCNC(=O)c1cc2cc3cc(OC)ccc3nc2s1)c1ccccc1`, 0.913%.
On to `Cc1cccc(-c2nc(SCc3ccc(Br)cc3)n3[nH]c(=O)cc3n2)c1`, for which the max response, negative = inhibition is -2.63%.
Still for that read-out and setting: to `CCOC(=O)c1sc(NC(=O)CSc2nc3c(c(=O)n2-c2ccccc2)SCC3)c(C(=O)OCC)c1C` belongs -25.7%.
On the same count and under the same terms, to `COc1cccc(NC(=S)NCCCN2CCOCC2)c1` belongs 9.47%.
On to `COc1ccc(Nc2nc(-c3ccccc3)cs2)cc1`, for which the max response, negative = inhibition is -15.9%.
Still for that read-out and setting: to `Cc1nn(Cc2ccc(F)cc2)c(C)c1NC(=O)c1cc(CC(C)C)on1` belongs 2.49%.
Regarding `Cc1ccc(C2C=C(c3ccc(Cl)cc3)Nc3nc(NC(=O)CCC(=O)O)nn32)cc1` (centres undefined), the max response, negative = inhibition was -6.04%.
The same measure, in the same setting: to `CCCOc1ccc(C(=O)Nc2ccc3oc(-c4cccc(Cl)c4Cl)nc3c2)cc1` belongs 7.94%.
Same read-out and setting: to `Cc1ccc(S(=O)(=O)N(CC(=O)Nc2ccc(Cl)cc2Cl)c2ccccc2C)cc1` belongs -29.7%; to `Cc1ccc(CNC(=O)CSc2c(C)cnc3c2c(=O)n(C)c(=O)n3C)cc1`, -5.95%.
On the same count and under the same terms, to `O=C(CSc1ncc(-c2ccccc2)[nH]1)Nc1ccc(F)cc1F` belongs 8.99%; to `Cc1ccc(C)c(OCC(=O)Nc2sc3c(c2C#N)CCCC3)c1C`, -0.311%; to `COCCNC(=O)COc1ccccc1C`, -9.1%.
In the case of `O=C(CN(c1ccc2c(c1)OCCO2)S(=O)(=O)c1ccccc1)Nc1ccc2c(c1)OCO2`, the Potency is 12.6 µM (active).
In the case of `Cc1ccc(CCNC(=O)Cn2c(-c3cccs3)cc3cc(F)ccc32)cc1`, the Potency was 15.8 µM (active).
Regarding `COc1ccc(CN2CCn3ncc(C(=O)Nc4ccc(Cl)cc4Cl)c3C2=O)cc1`, the Potency is 5.01 µM (active).
For `Cc1ccc(N/C=C/C(=O)c2ccccc2)cc1C`, the max response, negative = inhibition was -22.6%.
As to `Cc1cc(C)nc(N(C#N)CC(=O)Nc2ccccc2)n1`, the max response, negative = inhibition was 5.89%.
As to `COC(=O)c1sccc1N/N=C(\C)c1ccc(F)c(Cl)c1`, the Potency was 20 µM (active).
`O=C(COc1ccccc1F)NNC(=O)c1ccc(N2CCCCC2)c([N+](=O)[O-])c1`: the max response, negative = inhibition is -11.1%.
The same measure, in the same setting: to `CC(=O)COc1ccc2c(-c3ccccc3)cc(=O)oc2c1` belongs 2.99%.
`Cc1ccc(C(=O)Nc2nnc(-c3cccs3)s2)cc1C`: the Potency was 15.8 µM (active).
With `Cc1ccc(/C=N/NC(=O)C2=NNC(c3ccccc3)(c3ccccc3)C2)c(O)c1`, the Potency was 20 µM (active).
As for `O=C(Cn1ncc2c3ccccc3n(Cc3ccccc3)c2c1=O)NC1CCCCCC1`, the max response, negative = inhibition is 10.4%.
The same measure, in the same setting: to `Cc1ccc2c(c1)c1c(c(=O)n(-c3ccccc3)c(=O)n1CC(=O)c1ccc(Cl)cc1)n2C` belongs 12.5%; to `O=C(CSc1nccn1C1CCCC1)Nc1cc(C(F)(F)F)ccc1Cl`, 9.92%.
The same measure, in the same setting: to `CCCNC(=O)CCC(=O)N1Cc2ccccc2Oc2ncccc21` belongs -4.94%.
For `COc1cn(CC(=O)Nc2cccc(C)c2C)c(CN2CCCCC2)cc1=O`, the max response, negative = inhibition is 9%.
`Cc1ccc(-c2c3c(=O)n(C)c(=O)n(C)c3cn2-n2cnnc2)cc1`: the Potency is 12.6 µM (active).
Consider `CC(=O)c1c(Nc2ccccc2)sc(C(=O)c2ccccc2)c1C`, for which the max response, negative = inhibition was 5.34%.
As for `O=C(NCCc1ccccc1)c1ccc2c(c1)N(Cc1ccccc1)C(=O)c1ccccc1S2(=O)=O`, the Potency was 20 µM (active).
For the compound `COc1ccc(NS(=O)(=O)c2cc3c4c(c2)CC(=O)N4CCC3)cc1Cl`, the max response, negative = inhibition was -28.2%.
On the same count and under the same terms, to `Cc1cc(C)cc(NC(=O)CCCc2nc(-c3ccccc3Cl)no2)c1` belongs -8.67%; to `O=C(CCS(=O)(=O)c1ccccc1)N(Cc1cccnc1)c1nc2c(F)cccc2s1`, 15.4%.
The same measure, in the same setting: to `Cc1nc(SCC(=O)Nc2cc(C)on2)c2c(C)c(C)sc2n1` belongs -4.16%.
Still for that read-out and setting: to `COc1ccccc1CN1CCC(CNC(=O)c2cnn(-c3cccc(Cl)c3)c2C2CCN(C(=O)OC(C)(C)C)CC2)CC1` belongs 4.5%.
On to `Cc1c(C2=CCN(S(=O)(=O)c3ccc(Cl)cc3)CC2)c2ccccc2n1C`, for which the Potency is 31.6 µM (active).
As to `O=C1Nc2ccccc2C12Nc1ccccc1S2` (centres undefined), the Potency is 25.1 µM (active).
Regarding `O=C(Nc1ccc2nc(SCC(=O)N3CCCc4ccccc43)sc2c1)c1ccc(Cl)cc1`, the Potency is 10 µM (active).
Turning to `CCCN(CCC)CCCNC(=O)Cn1cc2c(n1)-c1c(oc(C(=O)N3CCCC3)c1C)CC2`, the max response, negative = inhibition was 2.15%.
Consider `O=C(COc1ccccc1)NCCc1nc2ccccc2[nH]1`, for which the Potency was 1 µM (active).
In the case of `Cc1ccc2nc(COc3cccc(NC(=O)c4ccccc4Cl)c3)cc(=O)n2c1`, the max response, negative = inhibition is -3.57%.
Regarding `CCC(=O)N1CCc2cc(Br)cc(S(=O)(=O)Nc3ccc(C)cc3C)c21`, the max response, negative = inhibition was -1.34%.
The same measure, in the same setting: to `Cc1ccccc1NC(=O)Cn1c(=O)n(CC2CCC(C(=O)NCCc3ccccc3)CC2)c(=O)c2ccccc21` (centres undefined) belongs 3.54%; to `CCS(=O)(=O)N1CCc2cc(C(=O)N3CCN(c4ccccc4OC)CC3)ccc21`, -11.9%.
Still for that read-out and setting: to `Cc1ccc(OCC(=O)OCc2cc(=O)n3nc(C4CC4)sc3n2)cc1C` belongs -7.58%.
Take `COc1ccc(C2=NC(c3ccncc3)=Nc3ccc(Br)cc3N2)cc1`: the max response, negative = inhibition was 11.4%.
Still for that read-out and setting: to `O=C(NCC1CCCO1)/C(=C\c1ccco1)NC(=O)c1ccccc1` (centres undefined) belongs -0.97%.
On the same count and under the same terms, to `O=c1c(O)c(Br)ccc2c(Br)c(O)c(O)c(O)c12` belongs -27.1%.
On to `NC(=O)c1c(NC(=O)CSc2nnc(-c3ccco3)n2N)sc2c1CCCC2`, for which the max response, negative = inhibition is -17%.
Still for that read-out and setting: to `COc1ccc(Cl)cc1NC(=O)C(C)Sc1nc2c(c(=O)[nH]1)CCCC2` (centres undefined) belongs -3.86%; to `COC(=O)C(NC(=O)c1ccc(OC)cc1)(Nc1ncc(S(=O)(=O)c2ccc([N+](=O)[O-])cc2)s1)C(F)(F)F` (centres undefined), -9.17%; to `O=C(Nc1nc2ccc(F)cc2s1)c1nc(SCc2ccccc2F)ncc1Cl`, 1.9%.
Still for that read-out and setting: to `CS(=O)(=O)c1ccc(-c2nnc(NC(=O)c3ccc4c(c3)OCCO4)o2)cc1` belongs 0.217%; to `NC(=O)N1CCCC1C(=O)Nc1ccc(Cl)c(Cl)c1` (centres undefined), -7.92%.
For `Cc1ccccc1CNC(=O)CCc1cn(Cc2ccccc2C)c2ccccc12`, the max response, negative = inhibition is 0.523%.
Still for that read-out and setting: to `Cc1nnc(NCc2ccccc2)c2c1nnn2Cc1ccc(F)cc1` belongs 10.1%.
Consider `Cc1ccc(Cl)cc1NC(=O)NC1COc2ccccc2C1` (centres undefined), for which the max response, negative = inhibition is -7.18%.
Consider `CCOC(=O)N1CCN(Cc2oc(CO)cc(=O)c2O)CC1`, for which the Potency is 1.58 µM (active).
For the compound `CCNc1ncc2ncc(=O)n(CCc3ccccc3)c2n1`, the max response, negative = inhibition was 5.65%.
Still for that read-out and setting: to `Cc1ccccc1CS(=O)(=O)CC1Nc2ccc(C(=O)NCc3ccc(Cl)cc3)cc2NC1=O` (centres undefined) belongs -11.5%.
On to `Cc1ccccc1-c1nc(CS(=O)(=O)CC(=O)Nc2cc(Cl)cc(Cl)c2)c(C)o1`, for which the max response, negative = inhibition was -28.1%.
Turning to `COc1ccccc1C1=Nc2cccc3cccc(c23)N1`, the Potency was 12.6 µM (active).
Consider `O=C1N(Cc2ccc3c(c2)OCO3)c2ccccc2C1(O)c1c[nH]c2ccccc12` (centres undefined), for which the Potency was 15.8 µM (active).
As to `O=C(CSc1nnc(Nc2ccccc2)s1)Nc1cccnc1Cl`, the max response, negative = inhibition is -18%.
Same read-out and setting: to `CCOc1ccc(C2C(C(=O)Nc3ccc(Cl)cc3)=C(C)Nc3nc(C(F)(F)F)nn32)cc1` (centres undefined) belongs 3.69%; to `CCCSc1ncc(Cl)c(C(=O)Nc2sc3c(c2C(=O)NCCOC)CCCC3)n1`, -6.84%.
`Fc1ccc2nc(N3CCCCC3)sc2c1`: the max response, negative = inhibition is 2.08%.
On to `Cc1ccc(CCC(=O)Nc2ncc(Cc3cc(Cl)ccc3Cl)s2)o1`, for which the Potency was 25.1 µM (active).
As for `Cc1ccccc1CNC(=O)C1CCCN(S(=O)(=O)N(C)c2ccc(F)cc2)C1` (centres undefined), the max response, negative = inhibition was 7.13%.
Regarding `COc1ccc(OC)c(C2C3=C(N=c4s/c(=C\c5cccc(O)c5)c(=O)n42)c2ccccc2CC3)c1` (centres undefined), the Potency is 3.16 µM (active).
Consider `Cc1ccc(-n2ncc3c(N4CCC(C(N)=O)CC4)ncnc32)cc1`, for which the max response, negative = inhibition is 17.2%.
On the same count and under the same terms, to `COc1ccc(-c2c(C)nn3c(N4CCC(C(=O)NCCC(C)C)CC4)cc(C)nc23)cc1OC` belongs 4.69%; to `Cc1cccc(NC(=O)CSc2nc3c([nH]c4ccccc43)c(=O)n2-c2cc(C)cc(C)c2)c1`, -19.8%.
With `O=C(NC1CC(=O)N(c2ccc(F)cc2)C1)c1ccc(S(=O)(=O)N2CCCC2)cc1` (centres undefined), the max response, negative = inhibition was 8.64%.
On the same count and under the same terms, to `CCCOC(=O)c1c(NC(=O)c2cc3nc(-c4ccc(OC)cc4)cc(C(F)(F)F)n3n2)sc2c1CCCC2` belongs 3.32%; to `CC(=O)c1ccc(N2CCN(c3nc4c(S(=O)(=O)c5ccccc5)nnn4c4ccc(Cl)cc34)CC2)cc1`, 0.808%.
As to `O=C(COc1ccc2ccccc2c1)N1CCN(C(=O)c2cccs2)CC1`, the max response, negative = inhibition was 12.1%.
